G9a inh = inhibitors of human histone lysine methyltransferase G9a; Q96KQ7; G9a H3K9 monomethylation, AlphaScreen, 2 h; Potency, µM (highest dose often 102 µM), for inactives: top-dose activity, negative = inhibition, most hits filed as inhibitors; 350,000 tested, 8.8% active; AID 504332; further: on the % scale 0 is the no-effect control and ±100 the full control effect; nearly all actives have a fitted effect of over 75% in size
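Using a bead-based AlphaScreen, monomethylated H3K9 product from 2 h room-temperature reactions (G9a 20 nM, peptide 500 nM, SAM 20 uM) was detected with 0.5 ug/mL rabbit anti-H3K9me1 antibody.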
HP1b binding inh = HP1-beta chromodomain-methylated histone interaction inhibition; P83916; AlphaScreen HP1-beta / biotin-H3K9me3 peptide binding; 390,000 tested, 0.56% active; AID 540317; Potency, µM (top dose mostly 114 µM), without a hit: at the highest dose activity change, negative = inhibition, most hits filed as inhibitors; further: nearly all actives have a fitted effect of over 70% in size
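HP1-beta protein (50 nM final) preincubated 30 min at room temperature with biotinylated H3(1-18)K9me3 peptide (50 nM) in PBS pH 7.4, 0.01% Tween-20, then compound added for 30 min. AlphaScreen streptavidin donor/nickel chelate acceptor beads (10 ug/mL final), 30 min dark, luminescence read.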
Sfp inh = Sfp phosphopantetheinyl transferase inhibition; Q9F4F7; 310,000 tested, 3.5% active; Biochemical Sfp PPTase activity, qHTS; AID 1490; Potency, µM, for the others: largest response in the series, negative = inhibition, hits mostly inhibitors;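 further: the enzyme is Sfp with the accession as filed and its product quenches rhodamine fluorescence; 0% = enzyme reaction without inhibitor and -100% = no enzyme wells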
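Step 1, compound plus 15 nM Sfp-PPTase, 15 min, room temperature. Step 2, add rhodamine-CoA (5 uM) and BHQ-2-YbbR (12.5 uM). Step 3, read 525/598 nm fluorescence at 0 and 30 min.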
L3MBTL1 inh = L3MBTL1 (human) inhibition. Potency, µM (series often up to 57.1 µM), without a hit: at the highest dose activity, negative = inhibition, hits mostly inhibitors. AID 485360. 230,000 tested, 0.66% active. AlphaScreen L3MBTL1–H3K9me1 peptide binding; further: on the % scale 0 is the no-effect control and ±100 the full control effect; nearly all actives have a fitted effect of over 60% in size
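Displacement of a biotinylated histone H3(1-15) peptide monomethylated at Lys9 (75 nM) from L3MBTL1 (50 nM) was measured by AlphaScreen after a 30 min room-temperature compound incubation; cefsulodin titration served as intraplate control.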
JMJD2A Tudor = blocks the human JMJD2A Tudor domain; AlphaScreen JMJD2A-Tudor / H3K4me3 peptide binding; Potency, µM (highest dose often 114 µM), inactives show at the highest dose activity change, negative = inhibition, usual class: inhibitors; 390,000 tested, 4.4% active; further: on the % scale 0 is the no-effect control and ±100 the full control effect; nearly all actives have a fitted effect of over 50% in size
BAZ2B inh = blocks human BAZ2B; AlphaScreen BAZ2B-H3K14Ac peptide displacement; Q9UIF8; 360,000 tested, 4.4% active; AID 504333; Potency, µM (doses to about 114 µM), without a hit: at the top dose activity change, negative = inhibition, actives largely listed as inhibitors; further: on the % scale 0 is the no-effect control and ±100 the full control effect; nearly all actives have a fitted effect of over 60% in size
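Multi-concentration screen (max 110 uM) measuring displacement of acetylated histone H3 peptide from BAZ2B by AlphaScreen, using 50 nM protein, 50 nM peptide and 10 ug/mL streptavidin donor plus Ni-chelate acceptor beads.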
The depositor's hits bear a star; [ ] = dose if it differs, or a comment. In the library only some 12% were active in any assay of this set; here they are far more common. The call rests on the fitted dose curve; in most records, active means well fitted curve in the direction sought with a large enough effect; inconclusive means small, poorly fitted or top-dose-only effect, or another doubt; inactive means no such curve, though single readings can be large; an effect the other way counts as inactive or inconclusive. Potency means the concentration at half of the fitted maximal effect.

Results for CN1CCN(c2cc(N3CCN(C(=O)c4ccco4)CC3)c3c4c(onc24)-c2ccccc2C3=O)CC1 ?
G9a inh: 35µM*; HP1b binding inh: inconclusive; Sfp inh: 16µM*; JMJD2A Tudor: 40µM*; BAZ2B inh: 16µM*

Results for COc1ccccc1Nc1ccc2c(O)cc(S(=O)(=O)O)cc2c1 ?
HP1b binding inh: 22µM*; JMJD2A Tudor: 20µM*

How did O=C(O)c1ccc(N/N=C/c2cccc3cccnc23)cc1 do in these assays?
HP1b binding inh: 87%; Sfp inh: -4%; JMJD2A Tudor: -5%[11.4 µM]; BAZ2B inh: 71µM*

What do the screens show for `Cc1ccc(Nc2nnc(-c3ccc(C)c(S(=O)(=O)N4CCN(C)CC4)c3)c3ccccc23)c(C)c1`?
G9a inh: -32%[59 µM]; HP1b binding inh: 13%; JMJD2A Tudor: inconclusive; BAZ2B inh: -2%

Results for CCC(=O)N1CCc2cc(S(=O)(=O)Nc3cc(C)ccc3OC)ccc21 ?
G9a inh: -13%[59 µM]; HP1b binding inh: 24%; JMJD2A Tudor: -15%; BAZ2B inh: -1%

What do the screens show for `COc1cc(C2C(=O)N(C3CCCCC3)CC(=O)N2CCc2ccccc2)ccc1OC(C)C` (stereo not given)?
G9a inh: 1%[59 µM]; HP1b binding inh: 29%; JMJD2A Tudor: -6%; BAZ2B inh: 3%

What do the screens show for `CC(Sc1nc2ccccc2s1)C(=O)Nc1ccc2c(c1)OCO2` (stereo not given)?
G9a inh: 1.8µM*; HP1b binding inh: 35%; Sfp inh: -4%; L3MBTL1 inh: -13%; JMJD2A Tudor: 8%; BAZ2B inh: -10%

How did CCOC(=O)c1noc2ncn(CC(=O)Nc3ccc(OC)c(Cl)c3)c(=O)c12 do in these assays?
G9a inh: -14%[59 µM]; HP1b binding inh: 14%[57 µM]; JMJD2A Tudor: -11%; BAZ2B inh: -11%

How did COc1ccc2c(c1OC)C(=O)OC2c1ccc(O)cc1 (stereo not given) do in these assays?
HP1b binding inh: 29%; JMJD2A Tudor: -4%

How did CCOc1ccccc1NC(=O)Cn1c(=O)n(Cc2ccccc2)c(=O)c2c(C)c(C)sc21 do in these assays?
G9a inh: -2%[59 µM]; HP1b binding inh: 6%; JMJD2A Tudor: -4%; BAZ2B inh: -1%

Results for COc1ccccc1N(O)C1CC(=O)N(c2ccc(Br)cc2)C1=O (stereo not given) ?
G9a inh: inconclusive; HP1b binding inh: inconclusive; Sfp inh: -61%; L3MBTL1 inh: -15%; JMJD2A Tudor: 25µM*; BAZ2B inh: inconclusive

Results for O=C(Cc1ccc(S(=O)(=O)N2CCOCC2)s1)Nc1ccccc1Br ?
HP1b binding inh: -6%; Sfp inh: -4%; L3MBTL1 inh: -9%; JMJD2A Tudor: inconclusive; BAZ2B inh: 71µM*

What do the screens show for `C#CCOCCOCCOCCNc1nc(N2CCN(C(=O)CCCCCCCCCCNC(=O)[C@H](CCCCN)n3cc(CCO)nn3)CC2)nc(N2CCN(C(=O)CCCCCCCCCCNC(=O)[C@H](CCCCN)n3cc(CCCC(=O)O)nn3)CC2)n1`?
G9a inh: -7%[2.33 µM]; HP1b binding inh: 15%; L3MBTL1 inh: 13%; JMJD2A Tudor: -35%; BAZ2B inh: -27%

What do the screens show for `Cc1nc2sc(C(c3ccc(Cl)cc3)N3CCN(c4ccccc4F)CC3)c(O)n2n1` (stereo not given)?
G9a inh: inconclusive; HP1b binding inh: 16%; Sfp inh: 1%; L3MBTL1 inh: -6%; JMJD2A Tudor: -25%; BAZ2B inh: -30%

What do the screens show for `Cc1nn(-c2cccc(Cl)c2)c2c1C(c1cccnc1)C(C#N)=C(N)O2` (stereo not given)?
G9a inh: 45µM*; HP1b binding inh: -15%; Sfp inh: -4%; L3MBTL1 inh: -10%; JMJD2A Tudor: inconclusive; BAZ2B inh: 50µM*

Results for Oc1cc2c(cc1CN1CCN(c3ncccn3)CC1)OCO2 ?
G9a inh: 4µM*; HP1b binding inh: 13%; Sfp inh: -6%; JMJD2A Tudor: inconclusive; BAZ2B inh: -30%

How did Cc1cc(C)c(OCCN2CCCC2)c(Cl)c1 do in these assays?
G9a inh: 45µM*; HP1b binding inh: -22%; Sfp inh: -16%; L3MBTL1 inh: -3%; JMJD2A Tudor: -100%; BAZ2B inh: -32%

Results for CCn1c(C(=O)Nc2c(C)cccc2C)cc2sc(Cl)cc21 ?
G9a inh: 12%[59 µM]; HP1b binding inh: 5%; JMJD2A Tudor: -23%; BAZ2B inh: 3%

How did Cc1ccc(N/C=C/C(=O)C(C)(C)C)c(O)c1 do in these assays?
G9a inh: -14%; HP1b binding inh: -10%; Sfp inh: 89µM*; JMJD2A Tudor: -32%; BAZ2B inh: inconclusive

What do the screens show for `CC1=C(C)CC(C(=O)NCc2ccc3c(c2)OCO3)C(C(=O)O)C1` (stereo not given)?
G9a inh: 0%; HP1b binding inh: 5%; Sfp inh: -1%; JMJD2A Tudor: -14%; BAZ2B inh: -30%

Results for C[C@@H]1NC(=O)N[C@@H]1CCCCCC(=O)O ?
HP1b binding inh: inconclusive; JMJD2A Tudor: 1µM*

What do the screens show for `Cc1[nH]c(=S)c(C#N)c(-c2ccccc2)c1C(=O)Nc1ccccc1`?
G9a inh: inconclusive; HP1b binding inh: -3%; Sfp inh: 28µM*; L3MBTL1 inh: -1%; JMJD2A Tudor: 79µM*; BAZ2B inh: -15%

What do the screens show for `COc1ccc(/C=C2\SC(=S)N(CCCC(=O)N3CCN(C)CC3)C2=O)cc1`?
G9a inh: inconclusive; HP1b binding inh: inconclusive; Sfp inh: -4%; JMJD2A Tudor: inconclusive; BAZ2B inh: inconclusive

How did COC(=O)[C@H](COC(C)(C)C)NC(=O)O[C@@H]1C(=O)c2ccc(OC)cc2O[C@H]1c1cccc(C(F)(F)F)c1 do in these assays?
Sfp inh: 14%

What do the screens show for `CC(=O)/C=C/c1ccc(C)o1`?
G9a inh: inconclusive; HP1b binding inh: 11%; Sfp inh: 40µM*; JMJD2A Tudor: 4%; BAZ2B inh: -5%

Results for Cc1ccccc1C(=O)Nc1nnc(S(=O)(=O)N2CCCCC2)s1 ?
G9a inh: -24%; HP1b binding inh: 44%; Sfp inh: 7%; L3MBTL1 inh: 5%; JMJD2A Tudor: -2%; BAZ2B inh: -3%

Results for O=C(CN1CCCCCC1)Nc1ccccc1 ?
G9a inh: 4µM*; HP1b binding inh: inconclusive; Sfp inh: inconclusive; L3MBTL1 inh: -10%; JMJD2A Tudor: 8.9µM*; BAZ2B inh: 50µM*

How did CC[n+]1cc(-c2ccccc2)nc(N2CCOCC2)n1 do in these assays?
G9a inh: 10µM*; HP1b binding inh: 6%; Sfp inh: 2%; L3MBTL1 inh: -7%; JMJD2A Tudor: 32µM*; BAZ2B inh: -5%

What do the screens show for `Cc1ccc(C(c2sc3ncnn3c2O)N2CCCCC2)cc1` (stereo not given)?
G9a inh: 14%[59 µM]; HP1b binding inh: 23%; Sfp inh: 20%; L3MBTL1 inh: 46%; JMJD2A Tudor: -19%; BAZ2B inh: 10%

Results for COc1cc2c(cc1OC)-c1nnnn1C(C)(C)C2 ?
G9a inh: -1%[59 µM]; HP1b binding inh: 39%; Sfp inh: -3%; L3MBTL1 inh: 2%; JMJD2A Tudor: -3%; BAZ2B inh: -1%
